Source: the supplement of paper PMC8728848
The entries come from a sample that favours the strongest signals as a whole.

Tests used:
Experiment in all cases: glycan array binding signal (z-score within array); higher = stronger binding
Conditions in all cases: glycan notation: IUPAC condensed, linker removed
Fuc(a1-2)Gal(b1-4)Glc = molecular target: Fuc(a1-2)Gal(b1-4)Glc
Outline: (§1)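 Negative Z-scores can be read as non-binding. The Z-score is calculated within each array and then averaged across arrays of one protein sequence at different concentrations or buffers and across linkers. Arrays, 3228 in all, were curated from the Consortium for Functional Glycomics database and kept only where the protein sequence was available.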

[1] = molecular target: Fuc(a1-2)Gal(b1-4)GlcNAc(b1-2)[Fuc(a1-2)Gal(b1-4)GlcNAc(b1-4)]Man(a1-3)[Fuc(a1-2)Gal(b1-4)GlcNAc(b1-2)Man(a1-6)]Man(b1-4)GlcNAc(b1-4)GlcNAc
Outline: as §1

[2] = molecular target: Fuc(a1-2)Gal(b1-4)GlcNAc(b1-6)GalNAc
Outline: as §1

[3] = molecular target: Fuc(a1-2)Gal(b1-4)[Fuc(a1-3)]GlcNAc(b1-2)[Fuc(a1-2)Gal(b1-4)[Fuc(a1-3)]GlcNAc(b1-4)]Man(a1-3)[Fuc(a1-2)Gal(b1-4)[Fuc(a1-3)]GlcNAc(b1-2)Man(a1-6)]Man(b1-4)GlcNAc(b1-4)GlcNAc
Outline: as §1

[4] = molecular target: Fuc(a1-2)[Gal(a1-3)]Gal(b1-4)GlcNAc
Outline: as §1

[5] = molecular target: Fuc(a1-2)[Gal(a1-3)]Gal(b1-4)GlcNAc(b1-2)Man
Outline: as §1

[6] = molecular target: Fuc(a1-2)[GalNAc(a1-3)]Gal(b1-3)GlcNAc
Outline: as §1

[7] = molecular target: Fuc(a1-2)[GalNAc(a1-3)]Gal(b1-4)GlcNAc(b1-2)Man(a1-3)[Fuc(a1-2)[GalNAc(a1-3)]Gal(b1-4)GlcNAc(b1-2)Man(a1-6)]Man(b1-4)GlcNAc(b1-4)[Fuc(a1-6)]GlcNAc
Outline: as §1

[8] = molecular target: Gal(a1-3)Gal(b1-3)GlcNAc(b1-6)GalNAc
Outline: as §1

[9] = molecular target: Gal(a1-3)Gal(b1-4)GlcNAc(b1-3)GalNAc
Outline: as §1

[10] = molecular target: Gal(b1-3)GlcNAc(b1-2)[Gal(b1-3)GlcNAc(b1-6)]Man(a1-6)[Gal(b1-3)GlcNAc(b1-2)Man(a1-3)]Man(b1-4)GlcNAc(b1-4)GlcNAc
Outline: as §1

[11] = molecular target: Gal(b1-3)[Fuc(a1-4)]GlcNAc(b1-6)GalNAc
Outline: as §1

Gal(b1-4)Glc6S = molecular target: Gal(b1-4)Glc6S
Outline: as §1

[12] = molecular target: Gal(b1-4)GlcNAc(b1-3)Gal(b1-3)GalNAc
Outline: as §1

[13] = molecular target: Gal(b1-4)GlcNAc(b1-3)Gal(b1-4)GlcNAc(b1-2)Man(a1-3)[Gal(b1-4)GlcNAc(b1-3)Gal(b1-4)GlcNAc(b1-2)Man(a1-6)]Man(b1-4)GlcNAc(b1-4)[Fuc(a1-6)]GlcNAc
Outline: as §1

[14] = molecular target: Gal(b1-4)GlcNAc(b1-3)Gal(b1-4)GlcNAc(b1-3)Gal(b1-4)GlcNAc(b1-3)Gal(b1-4)GlcNAc(b1-2)Man(a1-3)[Gal(b1-4)GlcNAc(b1-3)Gal(b1-4)GlcNAc(b1-3)Gal(b1-4)GlcNAc(b1-3)Gal(b1-4)GlcNAc(b1-2)Man(a1-6)]Man(b1-4)GlcNAc(b1-4)[Fuc(a1-6)]GlcNAc
Outline: as §1

[15] = molecular target: Gal(b1-4)GlcNAc(b1-6)[Gal(b1-4)GlcNAc(b1-3)]GalNAc
Outline: as §1

Gal3S(b1-4)Glc6S = molecular target: Gal3S(b1-4)Glc6S
Outline: as §1

Gal3S(b1-4)GlcNAc = molecular target: Gal3S(b1-4)GlcNAc
Outline: as §1

GalNAc(b1-4)Gal(b1-4)Glc = molecular target: GalNAc(b1-4)Gal(b1-4)Glc
Outline: as §1

[16] = molecular target: GalNAc(b1-4)GlcNAc(b1-2)Man(a1-3)[GalNAc(b1-4)GlcNAc(b1-2)Man(a1-6)]Man(b1-4)GlcNAc(b1-4)GlcNAc
Outline: as §1

[17] = molecular target: GlcNAc(a1-6)Gal(b1-4)GlcNAc
Outline: as §1

[18] = molecular target: GlcNAc(b1-3)Gal(b1-4)GlcNAc(b1-3)Gal(b1-4)GlcNAc(b1-2)Man(a1-3)[GlcNAc(b1-3)Gal(b1-4)GlcNAc(b1-3)Gal(b1-4)GlcNAc(b1-2)Man(a1-6)]Man(b1-4)GlcNAc(b1-4)[Fuc(a1-6)]GlcNAc
Outline: as §1

[19] = molecular target: GlcNAc(b1-3)Gal(b1-4)GlcNAc(b1-3)Gal(b1-4)GlcNAc(b1-3)Gal(b1-4)GlcNAc(b1-2)Man(a1-3)[GlcNAc(b1-3)Gal(b1-4)GlcNAc(b1-3)Gal(b1-4)GlcNAc(b1-3)Gal(b1-4)GlcNAc(b1-2)Man(a1-6)]Man(b1-4)GlcNAc(b1-4)[Fuc(a1-6)]GlcNAc
Outline: as §1

[20] = molecular target: Man(a1-2)Man(a1-2)Man(a1-6)[Man(a1-3)]Man
Outline: as §1

[21] = molecular target: Man(a1-3)[Man(a1-6)]Man(b1-4)GlcNAc(b1-4)[Fuc(a1-6)]GlcNAc
Outline: as §1

[22] = molecular target: Neu5Ac(a2-3)Gal(b1-3)GlcNAc(b1-3)GalNAc
Outline: as §1

[23] = molecular target: Neu5Ac(a2-3)Gal(b1-4)GlcNAc(b1-2)[Neu5Ac(a2-3)Gal(b1-4)GlcNAc(b1-6)]Man(a1-6)[Neu5Ac(a2-3)Gal(b1-4)GlcNAc(b1-2)Man(a1-3)][GlcNAc(b1-4)]Man(b1-4)GlcNAc(b1-4)GlcNAc
Outline: as §1

[24] = molecular target: Neu5Ac(a2-3)Gal(b1-4)GlcNAc(b1-3)Gal
Outline: as §1

[25] = molecular target: Neu5Ac(a2-3)Gal(b1-4)GlcNAc(b1-3)Gal(b1-4)GlcNAc(b1-3)GalNAc
Outline: as §1

[26] = molecular target: Neu5Ac(a2-3)Gal(b1-4)GlcNAc(b1-3)Gal(b1-4)[Fuc(a1-3)]GlcNAc
Outline: as §1

[27] = molecular target: Neu5Ac(a2-3)Gal(b1-4)GlcNAc(b1-6)[Neu5Ac(a2-3)Gal(b1-3)]GalNAc
Outline: as §1

[28] = molecular target: Neu5Ac(a2-3)Gal(b1-4)[Fuc(a1-3)]GlcNAc(b1-3)Gal(b1-4)GlcNAc
Outline: as §1

[29] = molecular target: Neu5Ac(a2-3)Gal(b1-4)[Fuc(a1-3)]GlcNAc(b1-3)GalNAc
Outline: as §1

[30] = molecular target: Neu5Ac(a2-3)Gal(b1-4)[Fuc(a1-3)]GlcNAc(b1-6)[Neu5Ac(a2-3)Gal(b1-3)]GalNAc
Outline: as §1

[31] = molecular target: Neu5Ac(a2-6)Gal(b1-4)GlcNAc(b1-2)Man(a1-3)[Man(a1-6)]Man(b1-4)GlcNAc(b1-4)GlcNAc
Outline: as §1

[32] = molecular target: Neu5Ac(a2-6)Gal(b1-4)GlcNAc(b1-2)Man(a1-3)[Neu5Ac(a2-6)Gal(b1-4)GlcNAc(b1-2)Man(a1-6)]Man(b1-4)GlcNAc(b1-4)GlcNAc
Outline: as §1

[33] = molecular target: Neu5Ac(a2-6)Gal(b1-4)GlcNAc(b1-2)Man(a1-3)[Neu5Ac(a2-6)Gal(b1-4)GlcNAc(b1-2)Man(a1-6)]Man(b1-4)GlcNAc(b1-4)[Fuc(a1-6)]GlcNAc
Outline: as §1

[34] = molecular target: Neu5Ac(a2-6)Gal(b1-4)GlcNAc(b1-3)Gal(b1-3)GlcNAc
Outline: as §1

[35] = molecular target: Neu5Ac(a2-6)Gal(b1-4)GlcNAc(b1-3)Gal(b1-4)GlcNAc(b1-3)Gal(b1-4)GlcNAc(b1-2)Man(a1-3)[Neu5Ac(a2-6)Gal(b1-4)GlcNAc(b1-3)Gal(b1-4)GlcNAc(b1-3)Gal(b1-4)GlcNAc(b1-2)Man(a1-6)]GalNAc
Outline: as §1

[36] = molecular target: Neu5Ac(a2-6)Gal(b1-4)GlcNAc(b1-3)Gal(b1-4)GlcNAc(b1-3)GalNAc
Outline: as §1

[37] = molecular target: Neu5Ac(a2-6)Gal(b1-4)GlcNAc(b1-3)[Neu5Ac(a2-6)Gal(b1-4)GlcNAc(b1-6)]GalNAc
Outline: as §1

[38] = molecular target: Neu5Ac(a2-8)Neu5Ac(a2-8)Neu5Ac(a2-3)[GalNAc(b1-4)]Gal(b1-4)Glc
Outline: as §1

[39] = molecular target: Neu5Gc(b2-6)Gal(b1-4)GlcNAc
Outline: as §1

B1: ERGIC1-EDTA (Homo sapiens), Q969X5 (protein)
chain: MKFLVNVALVFMVVYISYIYAAAHMHHHHHHDYDIPTTENLYFQGSEVVNELYVDDPDKDSGGKIDVSLNISLPNLHCELVGLDIQDEMGRHEVGHIDNSMKIPLNNGAGCRFEGQFSINKVPGNFHVSTHSATAQPQNPDMTHVIHKLSFGDTLQVQNIHGAFNALGGADRLTSNPLASHDYILKIVPTVYEDKSGKQRYSYQYTVANKEYVAYSHTGRIIPAIWFRYDLSPITVKYTE
Fuc(a1-2)Gal(b1-4)Glc
  glycan array binding signal (z-score): -1.4
[1]
  glycan array binding signal (z-score): 2.88
[2]
  glycan array binding signal (z-score): 1.3
[3]
  glycan array binding signal (z-score): 1.07
[4]
  glycan array binding signal (z-score): -0.089
[5]
  glycan array binding signal (z-score): 0.546
[6]
  glycan array binding signal (z-score): 0.499
[7]
  glycan array binding signal (z-score): 2.25
[8]
  glycan array binding signal (z-score): 0.056
[9]
  glycan array binding signal (z-score): -0.034
[10]
  glycan array binding signal (z-score): 3.15
[11]
  glycan array binding signal (z-score): -0.044
Gal(b1-4)Glc6S
  glycan array binding signal (z-score): -0.759
[12]
  glycan array binding signal (z-score): -1.26
[13]
  glycan array binding signal (z-score): 2.13
[14]
  glycan array binding signal (z-score): 2.23
[15]
  glycan array binding signal (z-score): -0.361
Gal3S(b1-4)Glc6S
  glycan array binding signal (z-score): 0.151
Gal3S(b1-4)GlcNAc
  glycan array binding signal (z-score): -0.117
GalNAc(b1-4)Gal(b1-4)Glc
  glycan array binding signal (z-score): -0.531
[16]
  glycan array binding signal (z-score): 0.638
[17]
  glycan array binding signal (z-score): -0.295
[18]
  glycan array binding signal (z-score): 0.799
[19]
  glycan array binding signal (z-score): 2.52
[20]
  glycan array binding signal (z-score): -0.459
[21]
  glycan array binding signal (z-score): 2.1
[22]
  glycan array binding signal (z-score): 0.617
[23]
  glycan array binding signal (z-score): -0.63
[24]
  glycan array binding signal (z-score): -0.734
[25]
  glycan array binding signal (z-score): -0.406
[26]
  glycan array binding signal (z-score): -0.82
[27]
  glycan array binding signal (z-score): -0.285
[28]
  glycan array binding signal (z-score): 2.27
[29]
  glycan array binding signal (z-score): 3
[30]
  glycan array binding signal (z-score): 1.03
[31]
  glycan array binding signal (z-score): 1.69
[32]
  glycan array binding signal (z-score): -0.027
[33]
  glycan array binding signal (z-score): 2.07
[34]
  glycan array binding signal (z-score): 0.896
[35]
  glycan array binding signal (z-score): 2.02
[36]
  glycan array binding signal (z-score): 0.381
[37]
  glycan array binding signal (z-score): -1.06
[38]
  glycan array binding signal (z-score): 0.592
[39]
  glycan array binding signal (z-score): -0.624
